Laboratory results taken from PubChem BioAssay (NCI).
Compounds without any hit were thinned out: in the full panel of roughly 79,000, 15% have a hit. Activity calls are given as the source filed them. No stated cut-off is given here; in the data, active means growth inhibition above about 70%; inactive means the rest.

Legend:
[1] = NCI Yeast Anticancer Drug Screen. Data for the rad52 strain (AID 147);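 further: 0% = growth of vehicle-treated control cultures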; conditions: S. cerevisiae rad52 mutant growth inhibition, active compounds read high
Procedure, shortened: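 Genetically altered yeast (DNA damage repair defect) treated with compound; inhibition calculated relative to vehicle.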

[2] = NCI Yeast Anticancer Drug Screen. Data for the wt1 strain (AID 149);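 further: 0% = growth of vehicle-treated wt1 cultures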; conditions: S. cerevisiae wt1 strain (SPY 50644) growth inhibition, active compounds read high
Procedure, shortened: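 Growth inhibition read against vehicle controls after compound exposure of the wt1 yeast strain.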

[3] = NCI Yeast Anticancer Drug Screen. Data for the rad50 strain (AID 155);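 further: 0% = growth of vehicle-only cultures of the same strain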; conditions: S. cerevisiae rad50 strain growth inhibition, active compounds read high
Procedure, shortened: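 Readout: growth inhibition relative to vehicle-treated cultures. Compound exposure was carried out in a genetically defined yeast strain deficient in DNA damage repair.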

[4] = NCI Yeast Anticancer Drug Screen. Data for the mec2-1 strain (AID 157); conditions: S. cerevisiae mec2-1 strain, active compounds read high
Procedure, shortened: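 Cells of the genetically defined mec2-1 yeast strain are incubated with test compound. Inhibition of growth is calculated against vehicle-treated controls.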

[5] = NCI Yeast Anticancer Drug Screen. Data for the rad14 strain (AID 159);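 further: 0% = growth of vehicle-treated control cultures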; conditions: S. cerevisiae rad14 strain growth inhibition, active compounds read high
Procedure, shortened: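 Growth inhibition vs vehicle controls; genetically altered yeast strain (DNA damage repair defect) treated with test compounds.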

[6] = NCI Yeast Anticancer Drug Screen. Data for the sgs1 mgt1 strain (AID 161);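 further: 0% = growth of cultures given vehicle only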; conditions: S. cerevisiae sgs1 mgt1 strain, active compounds read high
Procedure, shortened: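 Inhibition of yeast growth, normalised to vehicle-treated controls, is reported for a strain bearing genetic alterations in DNA damage repair.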

[7] = NCI Yeast Anticancer Drug Screen. Data for the CLN2oe strain (AID 163);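 further: 0% = growth of vehicle-only control cultures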; conditions: S. cerevisiae CLN2oe strain, active compounds read high
Procedure, shortened: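 Strain altered in cell-cycle control, incubated with compound; growth compared to solvent-treated controls.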

[8] = NCI Yeast Anticancer Drug Screen. Data for the cln2 rad14 strain (AID 165);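 further: 0% = growth equal to vehicle treated cultures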; conditions: S. cerevisiae cln2 rad14 strain, active compounds read high
Procedure, shortened: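 The screen exposed genetically defined yeast (cln2 rad14) to test compounds and scored growth inhibition relative to vehicle-treated controls.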

[9] = NCI Yeast Anticancer Drug Screen. Data for the bub3 strain (AID 167); conditions: S. cerevisiae bub3 mutant strain, active compounds read high
Procedure, shortened: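 Readout: yeast growth inhibition, expressed relative to vehicle-only wells. The test organism is a mutant strain from a panel with lesions in DNA repair or checkpoint genes.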

[10] = NCI Yeast Anticancer Drug Screen. Data for the wt2 strain (AID 169);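 further: 0% = growth of vehicle-treated yeast cultures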; conditions: S. cerevisiae wt2 strain growth inhibition, active compounds read high
Procedure, shortened: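 Steps: yeast strain treated with compound; growth recorded; inhibition calculated relative to cultures given vehicle alone.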

[11] = NCI Yeast Anticancer Drug Screen. Data for the mlh1 strain (AID 171);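 further: 0% = growth of vehicle-treated control cultures of the same strain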; conditions: S. cerevisiae mlh1 strain growth inhibition, active compounds read high
Procedure, shortened: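 Yeast screen: mutant strain plus compound, growth scored against vehicle control wells.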

[12] = NCI Yeast Anticancer Drug Screen. Data for the sgs1 strain (AID 173);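 further: 0% = growth of vehicle-only control cultures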; conditions: S. cerevisiae sgs1 mutant, active compounds read high
Procedure, shortened: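 Inhibition of yeast growth served as the measure. The mutant strain was treated with each compound, and growth was normalised to cultures receiving vehicle alone.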

[13] = NCI Yeast Anticancer Drug Screen. Data for the mlh1 rad18 strain (AID 175); conditions: S. cerevisiae mlh1 rad18 strain growth inhibition, active compounds read high
Procedure, shortened: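 Compound-treated yeast growth, normalised to vehicle controls. Strain bears defined DNA repair mutations.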

[14] = NCI Yeast Anticancer Drug Screen. Data for the rad50EPP+ strain (AID 151);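 further: 0% = growth of vehicle-treated control cultures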; conditions: S. cerevisiae rad50 mutant strain, active compounds read high
Procedure, shortened: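 Strain rad50EPP+; compound exposure; % growth inhibition vs vehicle.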

[15] = NCI Yeast Anticancer Drug Screen. Data for the rad18 strain (AID 177); conditions: S. cerevisiae rad18 mutant growth inhibition, active compounds read high
Procedure, shortened: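 Inhibition values reflect reduced yeast growth compared with vehicle-treated controls, using a strain engineered with a DNA damage repair defect.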

[16] = at 5.0 µM (retest, dose inferred, filed as 0.5)
[17] = at 50.0 µM (retest, dose inferred, filed as 5.0)

Measured: growth inhibition

CCOC(=O)CNC(=O)c1[nH]cnc1/N=N/N(C)C
inactive: [1]; at 1.2 µM -12% | [1]; at 3.7 µM -11% | [1]; at 11.0 µM -12% | [1]; at 33.0 µM 6% | [2]; at 1.2 µM 8% | [2]; at 3.7 µM 9% | [2]; at 11.0 µM 12% | [2]; at 33.0 µM 12% | [3]; at 1.2 µM -5% | [3]; at 3.7 µM 4% | [3]; [16] -10% | [3]; at 11.0 µM 2% | [3]; at 33.0 µM 5% | [3]; [17] 7% | [4]; at 1.2 µM -8% | [4]; at 3.7 µM -10% | [4]; [16] -7% | [4]; at 11.0 µM -8% | [4]; at 33.0 µM -6% | [4]; [17] -17% | [5]; at 1.2 µM 2% | [5]; at 3.7 µM 2% | [5]; at 11.0 µM 1% | [5]; at 33.0 µM 1% | [6]; [16] -12% | [6]; [17] -7% | [7]; at 1.2 µM 26% | [7]; at 3.7 µM 23% | [7]; at 11.0 µM 17% | [7]; at 33.0 µM 44% | [8]; [16] -1% | [8]; [17] 35% | [9]; at 1.2 µM 22% | [9]; at 3.7 µM 31% | [9]; [16] 3% | [9]; at 11.0 µM 29% | [9]; at 33.0 µM 62% | [10]; at 1.2 µM -2% | [10]; at 3.7 µM 1% | [10]; at 11.0 µM 0% | [10]; at 33.0 µM 1% | [11]; at 1.2 µM 13% | [11]; at 3.7 µM 5% | [11]; at 11.0 µM 4% | [11]; at 33.0 µM 2% | [12]; at 1.2 µM 10% | [12]; at 3.7 µM 1% | [12]; at 11.0 µM -2% | [12]; at 33.0 µM 9% | [13]; [16] -30% | [13]; [17] 59%
active: [1]; at 100.0 µM 98% | [2]; at 100.0 µM 98% | [3]; at 50.0 µM 89.6% | [3]; at 100.0 µM 97% | [4]; at 50.0 µM 90.3% | [4]; at 100.0 µM 98% | [5]; at 100.0 µM 97% | [6]; at 50.0 µM 89.5% | [7]; at 100.0 µM 98% | [8]; at 50.0 µM 90.5% | [9]; [17] 96% | [9]; at 50.0 µM 91.4% | [9]; at 100.0 µM 98% | [10]; at 100.0 µM 97% | [11]; at 100.0 µM 98% | [12]; at 100.0 µM 98% | [13]; at 50.0 µM 71.5%

CC1(C)C(C=O)=CCC1CC(N)=O (stereo unspecified)
inactive: [1]; at 1.2 µM -1% | [1]; at 3.7 µM -1% | [1]; at 11.0 µM 0% | [1]; at 33.0 µM 7% | [2]; at 1.2 µM -1% | [2]; at 3.7 µM 0% | [2]; at 11.0 µM 2% | [2]; at 33.0 µM 3% | [2]; at 100.0 µM 29% | [14]; at 1.2 µM 1% | [14]; at 3.7 µM -2% | [14]; at 11.0 µM 0% | [14]; at 33.0 µM 20% | [3]; at 1.2 µM -1% | [3]; at 3.7 µM -1% | [3]; [16] -2% | [3]; at 11.0 µM -1% | [3]; at 33.0 µM 1% | [3]; [17] 43% | [3]; at 100.0 µM 40% | [4]; at 1.2 µM 0% | [4]; at 3.7 µM 2% | [4]; [16] 4% | [4]; at 11.0 µM 1% | [4]; at 33.0 µM 7% | [4]; [17] 39% | [6]; [16] -3% | [6]; [17] -2% | [7]; at 1.2 µM -5% | [7]; at 3.7 µM -2% | [7]; at 11.0 µM -1% | [7]; at 33.0 µM -2% | [7]; at 100.0 µM 12% | [8]; [16] -3% | [8]; [17] 4% | [8]; at 50.0 µM 38.4% | [9]; at 1.2 µM -3% | [9]; at 3.7 µM -7% | [9]; [16] -19% | [9]; at 11.0 µM -2% | [9]; at 33.0 µM -5% | [9]; [17] -8% | [10]; at 1.2 µM -1% | [10]; at 3.7 µM 1% | [10]; at 11.0 µM 4% | [10]; at 33.0 µM 9% | [11]; at 1.2 µM 2% | [11]; at 3.7 µM 0% | [11]; at 11.0 µM 4% | [11]; at 33.0 µM 9% | [12]; at 1.2 µM -1% | [12]; at 3.7 µM 4% | [12]; at 11.0 µM 6% | [12]; at 33.0 µM 23% | [13]; [16] -6% | [15]; at 1.2 µM 0% | [15]; at 3.7 µM 0% | [15]; at 11.0 µM 22% | [15]; at 33.0 µM 6% | [15]; at 100.0 µM 54%
active: [1]; at 100.0 µM 80% | [14]; at 100.0 µM 93% | [3]; at 50.0 µM 98.5% | [4]; at 50.0 µM 98% | [4]; at 100.0 µM 96% | [6]; at 50.0 µM 87.3% | [9]; at 50.0 µM 99.2% | [9]; at 100.0 µM 93% | [10]; at 100.0 µM 83% | [11]; at 100.0 µM 96% | [12]; at 100.0 µM 99% | [13]; [17] 71% | [13]; at 50.0 µM 88.7%
